The panel holds about 83,000 compounds, 20% with a hit somewhere; the sample as a whole holds those more often.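 The test compound was applied at a single concentration to cells in 96-well plates for 48 hours, and percent growth was recorded.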 The source made the active and inactive calls. The calls were made as follows: active = growth percent below 10; inactive = the rest.
Assays:
Test in all cases: NCI-60 one-dose screen, 48 h (100 = growth as untreated, 0 = no growth, -100 = all killed)
Details in all cases: 10 µM unless noted
SK-MEL-2 melanoma = tested on: SK-MEL-2 melanoma
SN12C renal = tested on: SN12C renal
UO-31 renal = tested on: UO-31 renal
TK-10 renal = tested on: TK-10 renal
ACHN renal = tested on: ACHN renal
CAKI-1 renal = tested on: CAKI-1 renal
A498 renal = tested on: A498 renal
CCRF-CEM leukemia = tested on: CCRF-CEM leukemia
MOLT-4 leukemia = tested on: MOLT-4 leukemia
SR leukemia = tested on: SR leukemia
RPMI-8226 leukemia = tested on: RPMI-8226 leukemia
OVCAR-8 ovarian = tested on: OVCAR-8 ovarian
OVCAR-5 ovarian = tested on: OVCAR-5 ovarian
OVCAR-4 ovarian = tested on: OVCAR-4 ovarian
SK-OV-3 ovarian = tested on: SK-OV-3 ovarian
IGROV1 ovarian = tested on: IGROV1 ovarian
HS 578T breast = tested on: HS 578T breast
NCI/ADR-RES ovarian = tested on: NCI/ADR-RES ovarian
OVCAR-3 ovarian = tested on: OVCAR-3 ovarian

Measured: growth

CCCCCc1c(C)[nH]c(/C=c2\[nH]/c(=C3/C=c4ccccc4=N3)cc2OC)c1C
active: SK-MEL-2 melanoma -73.9% | SN12C renal -51.4% | UO-31 renal -89.7% | TK-10 renal -47% | ACHN renal -78.3% | CAKI-1 renal -38.7% | A498 renal -29.4% | CCRF-CEM leukemia -19% | MOLT-4 leukemia -23.1% | SR leukemia -20.3% | RPMI-8226 leukemia -49.5% | OVCAR-8 ovarian -41.9% | OVCAR-5 ovarian -7.96% | OVCAR-4 ovarian 4.16% | SK-OV-3 ovarian -17.2% | IGROV1 ovarian -4.01% | HS 578T breast -37.1% | NCI/ADR-RES ovarian -20.6%

CCN(Cc1ccccc1)c1ccc(SC#N)cc1
inactive: SK-MEL-2 melanoma 104% | SN12C renal 87.9% | UO-31 renal 32.9% | TK-10 renal 102% | ACHN renal 63.5% | CAKI-1 renal 92.6% | A498 renal 86.9% | CCRF-CEM leukemia 13% | MOLT-4 leukemia 59.5% | RPMI-8226 leukemia 80.3% | OVCAR-8 ovarian 85.9% | OVCAR-5 ovarian 97.2% | OVCAR-4 ovarian 50.5% | SK-OV-3 ovarian 107% | IGROV1 ovarian 103% | OVCAR-3 ovarian 46.2% | NCI/ADR-RES ovarian 81.9%
active: SR leukemia -9.48%

COc1cc(CCn2nnc3c(Nc4ccc(N5CCOCC5)cc4)ncnc32)cc(OC)c1
inactive: SK-MEL-2 melanoma 115% | SN12C renal 103% | UO-31 renal 86.9% | TK-10 renal 123% | ACHN renal 97.4% | CAKI-1 renal 93.9% | A498 renal 80.4% | CCRF-CEM leukemia 84.5% | MOLT-4 leukemia 76.4% | SR leukemia 64.2% | RPMI-8226 leukemia 72.8% | OVCAR-8 ovarian 109% | OVCAR-5 ovarian 95.3% | OVCAR-4 ovarian 91.1% | SK-OV-3 ovarian 112% | IGROV1 ovarian 110% | OVCAR-3 ovarian 92.8% | HS 578T breast 91.2% | NCI/ADR-RES ovarian 86.3%

Cc1ccc(C2=NN(c3ccc(S(=O)(=O)NC(=O)NCc4ccccc4)cc3)C(c3ccc(N(C)C)cc3)C2)c(C)c1 (centres undefined)
inactive: SK-MEL-2 melanoma 40.9% | SN12C renal 46.5% | UO-31 renal 38.3% | TK-10 renal 66.5% | ACHN renal 44.7% | CAKI-1 renal 47.7% | A498 renal 51% | CCRF-CEM leukemia 42% | MOLT-4 leukemia 23.1% | SR leukemia 21.5% | RPMI-8226 leukemia 16.6% | OVCAR-8 ovarian 30.6% | OVCAR-5 ovarian 55.1% | OVCAR-4 ovarian 57.7% | SK-OV-3 ovarian 88.3% | IGROV1 ovarian 54.1% | OVCAR-3 ovarian 38.3% | NCI/ADR-RES ovarian 33.7%

CCC1CCc2nc3sc(C(=O)Nc4ccccc4C)c(N)c3cc2C1 (centres undefined)
active: RPMI-8226 leukemia 3.92%
inactive: SK-MEL-2 melanoma 21.9% | SN12C renal 58% | UO-31 renal 37.6% | TK-10 renal 59.6% | ACHN renal 47.4% | CAKI-1 renal 29.4% | A498 renal 33.2% | CCRF-CEM leukemia 18.7% | MOLT-4 leukemia 39.7% | SR leukemia 12.8% | OVCAR-8 ovarian 57.3% | OVCAR-5 ovarian 76.5% | OVCAR-4 ovarian 89% | SK-OV-3 ovarian 44.8% | IGROV1 ovarian 65.3% | HS 578T breast 49.4% | NCI/ADR-RES ovarian 18.4%

Clc1ccc([I+]c2ccc(Cl)cc2Cl)c(Cl)c1
inactive: SK-MEL-2 melanoma 77.4% | SN12C renal 33.3% | ACHN renal 29.6% | CAKI-1 renal 27% | A498 renal 69.9% | SR leukemia 22.8% | SK-OV-3 ovarian 96.7% | IGROV1 ovarian 39.7% | HS 578T breast 79% | NCI/ADR-RES ovarian 79.4%
active: UO-31 renal -50.8% | TK-10 renal -82.4% | CCRF-CEM leukemia -1.96% | MOLT-4 leukemia -6.5% | RPMI-8226 leukemia -25.7% | OVCAR-8 ovarian -1.2% | OVCAR-5 ovarian -25.9% | OVCAR-4 ovarian 0.221% | OVCAR-3 ovarian -75.5%

O=c1[nH]c(-c2cn(-c3ccc(Cl)cc3)nn2)nc2ccccc12
inactive: SK-MEL-2 melanoma 77.2% | SN12C renal 71.9% | UO-31 renal 46.1% | TK-10 renal 80.6% | ACHN renal 42.5% | CAKI-1 renal 84.2% | A498 renal 24.7% | CCRF-CEM leukemia 98.6% | MOLT-4 leukemia 93.7% | SR leukemia 80.4% | RPMI-8226 leukemia 83.5% | OVCAR-8 ovarian 48.5% | OVCAR-5 ovarian 102% | OVCAR-4 ovarian 36% | SK-OV-3 ovarian 38.9% | IGROV1 ovarian 74.1% | OVCAR-3 ovarian 85.4% | HS 578T breast 37% | NCI/ADR-RES ovarian 63.9%

COc1ccc(/C=C/c2nc(N3CCOCC3)c3cc(F)c(F)cc3n2)cc1OC
active: MOLT-4 leukemia 6.52%
inactive: SK-MEL-2 melanoma 43.3% | SN12C renal 33.4% | UO-31 renal 20.1% | TK-10 renal 28.8% | ACHN renal 33.1% | CAKI-1 renal 28.1% | A498 renal 45.5% | CCRF-CEM leukemia 35.8% | SR leukemia 16.2% | RPMI-8226 leukemia 12.2% | OVCAR-8 ovarian 32.9% | OVCAR-5 ovarian 76% | OVCAR-4 ovarian 30.6% | SK-OV-3 ovarian 71.8% | IGROV1 ovarian 53.4% | HS 578T breast 70.1% | NCI/ADR-RES ovarian 22.8%

CC(=O)OCC1OC(OCC2OC(OC(C)=O)C(OC(C)=O)C(OC(C)=O)C2OC(C)=O)C(OC(C)=O)C(OC(C)=O)C1OC(C)=O (centres undefined)
inactive: SK-MEL-2 melanoma 107% | SN12C renal 95.1% | UO-31 renal 95.4% | TK-10 renal 106% | ACHN renal 94.7% | CAKI-1 renal 94.7% | A498 renal 87% | CCRF-CEM leukemia 99.6% | MOLT-4 leukemia 104% | SR leukemia 98% | RPMI-8226 leukemia 99.3% | OVCAR-8 ovarian 95.2% | OVCAR-5 ovarian 101% | OVCAR-4 ovarian 107% | SK-OV-3 ovarian 89.9% | IGROV1 ovarian 106% | OVCAR-3 ovarian 109% | HS 578T breast 97.2% | NCI/ADR-RES ovarian 101%

Clc1nc2ccccc2nc1CI
active: CCRF-CEM leukemia -4.61% | SR leukemia 8.99%
inactive: SK-MEL-2 melanoma 64.3% | SN12C renal 54.3% | UO-31 renal 69.2% | TK-10 renal 166% | ACHN renal 92.1% | CAKI-1 renal 97.8% | A498 renal 120% | MOLT-4 leukemia 20.2% | RPMI-8226 leukemia 77.6% | OVCAR-8 ovarian 90.4% | OVCAR-5 ovarian 109% | OVCAR-4 ovarian 94.3% | SK-OV-3 ovarian 104% | IGROV1 ovarian 72.7% | OVCAR-3 ovarian 123% | NCI/ADR-RES ovarian 98.9%

NS(=O)(=O)c1ccc(CN2C(=O)c3cccc4cccc(c34)C2=O)cc1
inactive: SK-MEL-2 melanoma 93% | SN12C renal 93.1% | UO-31 renal 57.3% | TK-10 renal 81.8% | ACHN renal 88.1% | CAKI-1 renal 75.9% | A498 renal 108% | CCRF-CEM leukemia 85.8% | MOLT-4 leukemia 95.5% | SR leukemia 104% | RPMI-8226 leukemia 87.2% | OVCAR-8 ovarian 91.9% | OVCAR-5 ovarian 89.6% | OVCAR-4 ovarian 119% | SK-OV-3 ovarian 101% | IGROV1 ovarian 105% | OVCAR-3 ovarian 98.5% | NCI/ADR-RES ovarian 98%

O=C(Nc1ccccc1)OCC1OCOC(COC(=O)Nc2ccccc2)C1OC(=O)Nc1ccccc1 (centres undefined)
inactive: SK-MEL-2 melanoma 109% | SN12C renal 77.3% | UO-31 renal 85.6% | TK-10 renal 83.3% | ACHN renal 48.4% | CAKI-1 renal 91.7% | A498 renal 69% | CCRF-CEM leukemia 29.5% | MOLT-4 leukemia 73.8% | SR leukemia 18.1% | RPMI-8226 leukemia 40.1% | OVCAR-8 ovarian 32% | OVCAR-5 ovarian 52.5% | SK-OV-3 ovarian 91.5% | IGROV1 ovarian 70.8% | OVCAR-3 ovarian 28.8% | HS 578T breast 67.7% | NCI/ADR-RES ovarian 69.8%
active: OVCAR-4 ovarian -44.6%

O=S(=O)(c1ccccc1)n1ccc(-c2ccc3c(c2)CCO3)n1
inactive: SK-MEL-2 melanoma 86.5% | SN12C renal 67.9% | UO-31 renal 51% | TK-10 renal 76.2% | ACHN renal 78.4% | CAKI-1 renal 75.3% | A498 renal 71.2% | CCRF-CEM leukemia 76.7% | MOLT-4 leukemia 85.6% | SR leukemia 73.3% | RPMI-8226 leukemia 62.4% | OVCAR-8 ovarian 84% | OVCAR-5 ovarian 103% | OVCAR-4 ovarian 70.1% | SK-OV-3 ovarian 104% | IGROV1 ovarian 75.7% | HS 578T breast 102% | NCI/ADR-RES ovarian 76%

O=C(Nc1cc(C(F)(F)F)cc(C(F)(F)F)c1)Nc1ccc(OCc2nnc(-c3ccc(Cl)cc3)o2)c(F)c1
inactive: SN12C renal 11.1% | TK-10 renal 21.1% | MOLT-4 leukemia 18% | OVCAR-8 ovarian 10.6% | OVCAR-4 ovarian 24% | IGROV1 ovarian 32.7% | OVCAR-3 ovarian 16%
active: SK-MEL-2 melanoma -37.9% | UO-31 renal -2.51% | ACHN renal -6.91% | CAKI-1 renal 4.76% | A498 renal -7.1% | CCRF-CEM leukemia 6.66% | SR leukemia 0.985% | RPMI-8226 leukemia 3.52% | OVCAR-5 ovarian -5.15% | SK-OV-3 ovarian 5.55% | NCI/ADR-RES ovarian 4.95%

Cc1ccc(S(=O)(=O)OC2COCOC2C(OS(=O)(=O)c2ccc(C)cc2)C2OCOCC2OS(=O)(=O)c2ccc(C)cc2)cc1 (centres undefined)
inactive: SK-MEL-2 melanoma 104% | SN12C renal 91.3% | UO-31 renal 95.8% | TK-10 renal 101% | ACHN renal 105% | CAKI-1 renal 105% | A498 renal 95.9% | CCRF-CEM leukemia 100% | MOLT-4 leukemia 90.1% | SR leukemia 96.2% | RPMI-8226 leukemia 107% | OVCAR-8 ovarian 103% | OVCAR-5 ovarian 101% | OVCAR-4 ovarian 118% | SK-OV-3 ovarian 107% | IGROV1 ovarian 110% | OVCAR-3 ovarian 110% | NCI/ADR-RES ovarian 110%

NC(=S)NN=C1CCCCC1
inactive: SK-MEL-2 melanoma 107% | SN12C renal 85.2% | UO-31 renal 79.8% | TK-10 renal 100% | ACHN renal 103% | CAKI-1 renal 103% | A498 renal 87% | CCRF-CEM leukemia 39.6% | MOLT-4 leukemia 68.8% | SR leukemia 72.1% | RPMI-8226 leukemia 68.8% | OVCAR-8 ovarian 68.6% | OVCAR-5 ovarian 104% | OVCAR-4 ovarian 53.6% | SK-OV-3 ovarian 73% | IGROV1 ovarian 83.7% | OVCAR-3 ovarian 38% | HS 578T breast 82.3% | NCI/ADR-RES ovarian 72.6%

Reference: PubChem BioAssay (NCI)
